Pf growth 48h – inhibits P. falciparum growth in the first generation, 48 h; P. falciparum luciferase growth in erythrocytes, 48 h; Potency, µM (doses to about 28.7 µM), inactives show top-dose activity change, negative = inhibition, actives largely listed as inhibitors; 310,000 compounds, 5.9% hits; also: potency is read from the fitted curve at half-maximal effect; % is scaled to controls: 0 for no effect and ±100 for the full control effect
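Parasite viability was followed by luminescence of a genomically integrated firefly luciferase. Cultures held 0.1% parasitemia at 2% hematocrit (final), incubated under 5% CO2 at 37 C.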
Shiga toxin inh – blocks Shiga toxin action in Vero cells; inhibition, % at 38.7 µM; 290,000 compounds, 9.2% hits; Vero cells, Shiga toxin protein synthesis inhibition reporter; in the data active = inhibition mostly above about 28%, no sharp cut-off; inactive = mostly below about 43%; also: 0% is about no effect
Pf growth 96h – inhibits malaria parasite growth, 96 h. P. falciparum luciferase reporter growth, 96 h. Potency, µM (series often up to 28.7 µM), for inactives: at the top dose activity change, negative = inhibition, actives largely listed as inhibitors. 320,000 compounds, 6.9% hits; also: potency is read from the fitted curve at half-maximal effect; % is scaled to controls: 0 for no effect and ±100 for the full control effect
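Parasite growth measured via integrated firefly luciferase reporter in P. falciparum. Infected erythrocytes at 2% hematocrit, 0.05% parasitemia final were treated 96 hours at 37 C under 5% CO2, and luminescence was read.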
Cycloheximide cs – counter-screen for Shiga toxin inhibitors: cycloheximide protein synthesis inhibition; cell reporter, cycloheximide protein synthesis inhibition counterscreen; max response, %; 300,000 compounds, 12% hits; AID 2314; in the data active = max response mostly above about 13%, no sharp cut-off; inactive = mostly below about 14%; also: read at 38.3 µM for the half of the compounds with a filed dose; 0% is about no effect
NS1 inh – inhibitors of influenza NS1 protein function; AID 2326; 270,000 compounds, 0.4% hits; Potency, µM (series often up to 46.1 µM), inactives show at the highest dose activity, positive = more growth; calls by dose curve; also: potency is read from the fitted curve at half-maximal effect; actives are rising curves; nearly all actives have a fitted effect of over 50% in size
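OD600 was taken as the measure of yeast growth restored by compound in an NS1-expressing S. cerevisiae strain. Cells had been washed out of glucose medium and diluted 1:100 into galactose -URA medium, pH 6.0.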
* marks the source's active call; other numbers are inactive results; i = inactive; ? = inconclusive; · = not tested or not shown; + = active, no number; [ ] = dose if it differs, or a comment. Shown are actives, neighbours in structure and some others; about 21% of the full set was active somewhere. Unless noted, calls follow the shape of the dose curve; as a rule, active = well fitted inhibition curve with a large enough effect; inconclusive = small, poorly fitted or top-dose-only effect, or another doubt; inactive = no such curve, though single readings can be large or run the other way.

SMILES	Pf growth 48h	Shiga toxin inh	Pf growth 96h	Cycloheximide cs	NS1 inh
N#C/C(C(=O)N1CCCCC1)=C1/N=C(NC(=O)c2ccc(F)cc2)c2ccccc21	8%	-2	-18%	1	-3%
Cc1cc2cc(CN(CC3CCCO3)C(=S)NCc3ccco3)c(=O)[nH]c2cc1C (centres undefined)	-24%	-13	-74%	-2	7%
COc1ccc(C)cc1NC(=O)CN1CCN(S(=O)(=O)c2ccc(C(C)C)cc2)CC1	13µM*	14	30%	1	-40%
O=C(N/N=C/c1cccnc1)c1cccc(F)c1	26%	23*	?	20*	8%
Cc1ccc(O)c(NC(=S)NC(=O)C(C)C)c1	16%	52*	3%	16*	-3%
CCc1ccccc1Nc1nc(N)nc(COC(=O)C2CCN(C(=O)c3ccc(F)cc3)CC2)n1	12µM*	·	?	·	·
COc1cc2c(cc1OC)CN(Cc1cc(OC)c3c(c1)OCO3)CC2	?	32	?	-3	5%
COc1cc(NC(=S)N2CCCC(CO)C2)c(OC)cc1Cl (centres undefined)	10%	15	3%	-1	-3%
Cc1cc(C)cc(OCc2nc(-c3cccnc3)no2)c1	-2%	-8	-9%	-5	-1%
CCc1nnc(NC(=O)c2cccnc2)s1	·	-11	13%	-4	-3%
Cc1cccc(OCCOC(=O)c2c(-c3ccccc3)noc2C)c1	?	-5	-3%	10	4%
Cc1ccc(-n2c(O)c(/C=N/c3ncn[nH]3)c3ccccc3c2=O)cc1	-13%	-6	?	13	·
COc1ccc(CCNC(=O)CSc2ccc(-c3ccncc3)nn2)cc1	-29%	-6	31%	8	2%
CC1=CC(C)(C)n2c(O)c(N=NC(N)=S)c3cccc1c32	4%	-17	13%	-2	-3%
CCOC(=O)/C(C(=O)Nc1ccccc1Cl)=C1/NC(C)(C)Cc2ccccc21	8%	9	20%	-1	13%
CN1CCN(C2=Cc3cc(Cl)ccc3Sc3cc(F)ccc32)CC1	4.7µM*	-19	?	-7	-34%
O=C(O)c1cc(NN=C2CCN(Cc3ccccc3)CC2)ccc1Cl	-6%	12	?	1	-1%
O=[N+]([O-])c1ccc(/C=C/c2ccc3ccccc3n2)cc1	i	30	13%	21*	·
COc1ccc(NC(=O)CC(NCCc2ccccc2)C(=O)O)c(OC)c1 (centres undefined)	-11%	32	39%	-6	-9%
Cc1ccc(NC(=O)c2cc(N(C)C)ccc2[P+](=O)O)cc1	86%	105*	-12%	84*	5%
CCOc1cccc(NCc2cc3c(C(C)(C)C)nn(-c4ccccc4)c3[nH]c2=O)c1	?	-15	·	-2	10%
NC(=O)C1CCN(c2nc(-c3cccc(Br)c3)cs2)CC1	?	·	-27%	·	·
Clc1ccc(SCc2cn3ccsc3n2)cc1	-20%	70	10µM*	51*	-104%
CN(C=O)CP(=O)(O)CCN1CCCC1=O	·	·	·	·	21%
O=C(NCc1ccc2c(c1)OCO2)c1nn(-c2ccccc2)c(=O)c2ccccc12	-25%	24	0.74µM*	-2	6%
SMILES	Pf growth 48h	Shiga toxin inh	Pf growth 96h	Cycloheximide cs	NS1 inh
CC(C)c1ccc(N=C2NN=C(c3cccs3)CS2)cc1	59%	87*	42%	41*	15%
Cc1nc(NC(=O)c2ccc(Br)s2)sc1C(=O)N(C)C	212%	50*	2%	44*	-1%
O=C1CCC(=O)N1OCCOc1ccc2c(c1)CCC2	2%	47*	1%	24*	-1%
Cc1ccc(C(=O)Nc2cc(Cl)ccc2Oc2ccccc2)cc1[N+](=O)[O-]	13µM*	10	?	-2	9%
CSc1nc(C)c(C(=O)C[n+]2ccccc2C)cc1C#N	15µM*	9	?	-2	2%
Cc1cc2c(s1)c1cnn(Cc3ccc(F)cc3)c(=O)c1n2C	·	4	·	10	·
O=C(Nc1ccc(N2CCCCC2)c(Cl)c1)c1cccnc1	-14%	96*	-4%	25	-56%
Cc1nc(C(C)NC(=O)c2cc(COc3ccc(F)c(F)c3)on2)cs1 (centres undefined)	-10%	9	-27%	18*	-12%
O=C(OCC1CC(c2ccccn2)=NO1)c1ccc(Br)cc1 (centres undefined)	26%	41	-2%	56*	-92%
Nc1c2c(nc3sc4c(c13)CCCC4)CCCCCC2	10%	15	35%	2	1%
Cc1ccc(-c2nc3ccccc3[nH]2)cc1NC(=O)c1ccco1	17%	53	?	22*	-138%
COc1cc(C(C)=O)ccc1OCC(=O)Nc1ccccc1N1CCCC1	-23%	9	10µM*	-1	-40%
CCNc1nc(NC(C)CC)nc(ON=C(C)C)n1 (centres undefined)	1.5µM*	19	13µM*	-1	-3%
Cc1ccc(S(=O)(=O)/N=C(/Nc2ccc(F)cc2F)c2ccccc2)cc1	11%	21	?	0	-7%
Cc1nnc(SCC(=O)N2CCC(C(N)=O)CC2)s1	-2%	2	-14%	-3	5%
O=C(Nc1ccc(N2CCOCC2)cc1)c1cccnc1	145%	38*	?	28*	-4%
CCOC(=O)Cc1csc(Nc2c(C)n(C)n(-c3ccccc3)c2=O)n1	0%	21	-11%	1	5%
Cn1c(CC(=O)Nc2ccccc2)nnc1SCC(=O)Nc1ccc(N2CCOCC2)cc1	27%	29	-3%	39*	-18%
CCCN=Cc1sc2ccc(OCC)cc2c1O	75%	101*	54%	41*	-86%
CC1CCN(C(=O)CNC(=O)CNC(=O)Cc2ccccc2)CC1	10%	17	?	-4	13%
Cc1ccc(SCc2nc(-c3ccccn3)no2)cc1	139%	69*	-3%	25*	-54%
COc1ccc(C2C3C=CCC(C)C3C(=O)N2Cc2ccccc2)cc1Cl (centres undefined)	·	6	·	-9	·
O=C(NCc1cccs1)Nc1cccs1	46%	33*	41%	38*	?
C/C(N)=C(/C#N)C(=O)CSc1nnnn1-c1ccc(C)cc1C	-29%	15	7%	7	1%
N#CCCn1cc(C(=O)Nc2ccc([N+](=O)[O-])cc2)c(-c2ccccc2)n1	-15%	-5	-22%	-3	?
Cc1cccc(C)c1OCC(O)CN(Cc1ccccc1O)C1CCCCC1 (centres undefined)	0.26µM*	22	0.26µM*	-2	·
Cc1c(Nc2nc(-c3ccc(Cl)cc3)cs2)c(=O)n(-c2ccccc2)n1C	0%	-11	13µM*	-3	21%
COc1ccc(C(CNC(=O)c2ccc(S(=O)(=O)N(C)C)cc2)N2CCCC2)cc1 (centres undefined)	10µM*	-4	?	4	13%

Compound activity as filed in PubChem BioAssay.
